Laboratory results published in PubChem BioAssay (NCATS).
Records with an inconclusive call do not appear. Activity calls are given as the source filed them. Calls follow the shape of the dose curve; as a rule, active = well fitted inhibition curve with a large enough effect; inconclusive = small, poorly fitted or top-dose-only effect; inactive = flat fitted curve, though single readings scatter.

Legend:
Assay in all cases: Cytotoxic Profiling of Annotated Libraries Using Quantitative High-Throughput Screening (AID 1296008); also: nearly all actives have a fitted effect of over 60% in size
Details in all cases: Five cell lines viability, CellTiter-Glo ATP luminescence, 48-72 h; max response: stronger effect = lower value
CRL-7250 = normal cell line; tested on: CRL-7250
Method in brief: (§1)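 Cells exposed to compounds for 48 or 72 hr at 37 degrees Celsius. Viability read as ATP-coupled luminescence with CellTiter-Glo after 10 min at room temperature.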

HEK293 = tested on: HEK293
Method in brief: as §1

HaCat = tested on: HaCat
Method in brief: as §1

KB-3-1 = tested on: KB-3-1
Method in brief: as §1

NIH3T3 = tested on: NIH3T3
Method in brief: as §1

Measured: max response
% is scaled to controls: 0 for no effect and ±100 for the full control effect.

C/C=C(/C)C(=O)OC1C2OC2C2(CO2)C2C3OC(=O)C(C)C3CCC12C (stereo not given)
inactive: CRL-7250 -1.71% | HEK293 | HaCat 3.73% | KB-3-1 9.88% | NIH3T3 -1.74%

CC(=O)N[C@H]1[C@H](O[C@H]2CC[C@]3(C)C4CC=C5[C@@H]6CC(C)(C)CC[C@]6(C(=O)O)[C@H](O)C[C@@]5(C)[C@]4(C)CC[C@H]3C2(C)C)O[C@H](CO)[C@@H](O)[C@@H]1O (stereo not given in full)
inactive: CRL-7250 -7.8% | HEK293 -6.92% | HaCat | KB-3-1 -6.34% | NIH3T3

H-DPPDPDRFYGMM-NH2
inactive: CRL-7250 | HEK293 -1.35% | HaCat -3.96% | KB-3-1 | NIH3T3

CC(C/C=C/C(C)(C)O)C1CCC(C)(O)C(O)C1 (stereo not given)
inactive: CRL-7250 | HEK293 2.47% | HaCat 0.0762% | KB-3-1 | NIH3T3

CCOc1ccc(-c2cc(NC(=O)c3c(F)cccc3F)c(C(=O)O)s2)cc1
inactive: CRL-7250 -4.12% | HEK293 1.07% | HaCat | KB-3-1 -17.4% | NIH3T3 -24.8%

CC1=C[C@@H]2[C@H]3[C@@H]4O[C@@](C)(CC[C@H]4O)[C@H]3CC(=O)[C@]23C(=O)N[C@@H](CC(C)C)[C@@H]3[C@@H]1C
inactive: CRL-7250 | HEK293 4.29% | HaCat | KB-3-1 9.19% | NIH3T3

CCc1nnc(NS(=O)(=O)c2ccc(NC(=S)NC(=O)/C=C/c3ccc(F)cc3)cc2)s1
inactive: CRL-7250 | HEK293 -0.631% | HaCat | KB-3-1 | NIH3T3

C=C1C(=O)O[C@@H]2CC(C)=C([C@@H](C)CCCOC(C)=O)[C@@H](O)[C@H]12
inactive: CRL-7250 0.455% | HEK293 1.32% | HaCat | KB-3-1 6.41% | NIH3T3

O=C(O)CC1CCC(c2ccc(-c3ccc(Nc4ccc(C(F)(F)F)nc4)cn3)cc2)CC1 (stereo not given)
inactive: CRL-7250 3.84% | HEK293 -8.47% | HaCat | KB-3-1 -6.84% | NIH3T3 2.56%

CC(C)=C1C[C@@]2(C)C(=CC1=O)CC[C@@H](O)[C@@H]2C
inactive: CRL-7250 -13.6% | HEK293 | HaCat -1.2% | KB-3-1 3.47% | NIH3T3 -19.7%

C[C@]12CCC[C@](C)(C(=O)O)C1CCC13CC(CO)C(CCC12)C3 (stereo not given in full)
inactive: CRL-7250 -1.66% | HEK293 2.28% | HaCat -11.1% | KB-3-1 8.03% | NIH3T3

CN1CCN(C2=Nc3ccccc3Nc3ccc(O)cc32)CC1
inactive: CRL-7250 2.24% | HEK293 -1.86% | HaCat | KB-3-1 | NIH3T3 4.15%

CCC(C)/C=C(C)/C=C/C1=CC2=C(Cl)C(=O)C(C)(O)C(=O)C2(O)C(OC)O1 (stereo not given)
inactive: CRL-7250 -11.8% | HEK293 -3.29% | HaCat | KB-3-1 | NIH3T3

C/C(CO)=C1/CCC23COC(C2)C(O)(C(=O)O)CCC13 (stereo not given)
inactive: CRL-7250 1.3% | HEK293 | HaCat 0.569% | KB-3-1 2.82% | NIH3T3 -0.495%

CC1C2=CC(=O)OC2(O)CC2C1C(OC(=O)c1ccccc1)C(OC(=O)c1ccccc1)C1(O)C2(C)CCC(O)C1(C)C(=O)O (stereo not given)
inactive: CRL-7250 -2.75% | HEK293 3.81% | HaCat | KB-3-1 -1.08% | NIH3T3 -2.68%

C=C(C(=O)OC)[C@]12O[C@@](C)(CC[C@@]3(O)/C(=C\C)C(=O)O[C@]3(C)C[C@@H]1OC(=O)C(CO)CN1CCCC1C(=O)O)CC2=O (stereo not given in full)
inactive: CRL-7250 | HEK293 -8.55% | HaCat | KB-3-1 | NIH3T3

O=C1NC(=O)/C(=C/c2cccc(C(F)(F)F)c2)S1
inactive: CRL-7250 | HEK293 | HaCat 3.45% | KB-3-1 -2.21% | NIH3T3 4.34%

CC(=O)NC1CC(=O)C23C(=O)NC(Cc4c[nH]c5ccccc45)C2C(C)=C(C)C(O)C3/C=C/CC(C)/C=C(/C)C(O)C1O (stereo not given)
inactive: CRL-7250 -0.702% | HEK293 4.13% | HaCat | KB-3-1 0.623% | NIH3T3

O=C(O)CCc1cccc(O)c1O[C@@H]1O[C@H](CO)[C@@H](O)[C@H](O)[C@H]1O
inactive: CRL-7250 3.73% | HEK293 -3.2% | HaCat | KB-3-1 8.15% | NIH3T3

Cc1cccc(NC(=O)CN2CCC(c3ccccn3)CC2)c1
inactive: CRL-7250 | HEK293 -3.86% | HaCat | KB-3-1 -2.52% | NIH3T3 4.5%
